Active and inactive are the calls of the source.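 Rule for the calls, unless noted: active = visually confirmed hit in the image check and inhibition above 20%; inconclusive = visually confirmed hit but inhibition not above 20%; inactive = no visual hit in the image check.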
Legend:
[1] = inhibitors of TNFa-induced NFkB p65 translocation, primary screen, imaging, HUVEC, MLSMR starter and 10KST1 sets (AID 438;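 active = inhibition above 20% together with a positive visual image hit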;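 note: compound added about 3h40 before a 20 min TNFalpha stimulation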;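 for inhibition: signal is the nuclear over cytoplasmic p65 intensity ratio per well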); settings: HUVEC TNFa-induced p65 nuclear translocation; cell count: measured here: nuclei count (cytotoxicity indicator), at 2.08 µM; inhibition: at 2 µM, stronger effect = higher value, 0% TNFa-plus-vehicle, 100% no-TNFa wells
[2] = reduction of polyQ htt aggregates in cells – imaging, exon1htt(103Q)mCFP cells, high-content imaging, primary screen (AID 483;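 active = visual image review flags a hit and inhibition of aggregation exceeds 20%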;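 note: compound exposure lasted 3 days before fixation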;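 for nuclei count: percent of the per-plate median nuclei count of sample wells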); settings: exon1htt(103Q)mCFP cell line, aggregate imaging, at 2 µM; inhibition of aggregation: stronger effect = higher value; nuclei count: measured here: cell count, toxicity
[3] = endothelial E-selectin expression blockers – imaging, HUVEC, immunofluorescence, MLSMR starter and 10KST1 sets, primary screen (AID 487); settings: HUVEC TNFalpha-induced E-selectin immunofluorescence imaging, at 2 µM; inhibition: stronger effect = higher value; nuclei count: measured here: cell number, toxicity;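 for inhibition: signal is fraction of cell area covered by stained E-selectin grains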;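 for nuclei count: 100% = median nuclei count of all wells on the same plate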
[4] = biological target: Voltage-gated potassium channel subunit beta-2 (Rattus norvegicus) (UniProt P62483); assay: inhibitors of rat Kvbeta2 reductase activity – biochemical, NADPH fluorescence, primary screen (AID 622;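 active = fluorescence slope higher than the sample average by over 3 SD, cut at about -0.22 in these data, passing the limit was not always enough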;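 note: slope of raw intensity against log time taken from 70 to 1610 s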); settings: recombinant KvBeta, 4-cyanobenzaldehyde reduction, at 10 µM, stronger effect = higher value
[5] = biological target: Voltage-gated potassium channel subunit beta-2 (Rattus norvegicus) (UniProt P62483); assay: enhancers of rat Kvbeta2 NADPH turnover – biochemical, NADPH fluorescence, primary screen (AID 623;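 active = NADPH fluorescence slope more negative than the mean of all samples by about 3 SD, 99.7% confidence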;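 note: fluorescence intensity change per second fitted from 20 to 320 s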); settings: Recombinant KvBeta, NADPH fluorescence decrease slope, 10 min; at 10 µM; stronger effect = lower value
[6] = biological target: Alpha-2C adrenergic receptor (Homo sapiens) (UniProt P18825); assay: compounds altering alpha2C-coupled GIRK flux – cell-based, HEK293 alpha2C/GIRK1/2, thallium flux, primary screen (AID 624;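 active = fluorescence slope after compound addition differing from the mean of all screened samples at 99.7% confidence, in either direction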;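 note: slope of fluorescence ratio to pre-addition baseline per second over 15 to 24 s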); settings: thallium flux BTC fluorescence, at 10 µM, actives lie on both sides
[7] = blockers of RIG-like receptor reporter activation – cell-based, Sendai virus stimulus, luciferase, 10K MLSCN set, TLR/RLR signaling modifier project, primary screen (AID 602276;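 active = inhibition at or above 50% at 10 µM; inactive = inhibition below 50%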;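 note: firefly luciferase from ISG56 promoter only with Renilla not read in this screen; 0% = Sendai virus plus DMSO and 100% = medium plus DMSO without virus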); settings: HEK293 RL24 IRF3 luciferase reporter, at 10 µM, stronger effect = higher value
[8] = TLR3 IRF3 reporter activation blockers – cell-based, poly I:C stimulus, luciferase, 10K MLSCN set, primary screen (AID 602277;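 active = inhibition of the reporter signal at or above 50%; inactive = inhibition below 50%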); settings: HEK293-TLR3 RL24 IRF3 luciferase reporter, at 10 µM, stronger effect = higher value

Alpha-2C adrenergic receptor (Homo sapiens), sequence (P18825 whole entry, looked up): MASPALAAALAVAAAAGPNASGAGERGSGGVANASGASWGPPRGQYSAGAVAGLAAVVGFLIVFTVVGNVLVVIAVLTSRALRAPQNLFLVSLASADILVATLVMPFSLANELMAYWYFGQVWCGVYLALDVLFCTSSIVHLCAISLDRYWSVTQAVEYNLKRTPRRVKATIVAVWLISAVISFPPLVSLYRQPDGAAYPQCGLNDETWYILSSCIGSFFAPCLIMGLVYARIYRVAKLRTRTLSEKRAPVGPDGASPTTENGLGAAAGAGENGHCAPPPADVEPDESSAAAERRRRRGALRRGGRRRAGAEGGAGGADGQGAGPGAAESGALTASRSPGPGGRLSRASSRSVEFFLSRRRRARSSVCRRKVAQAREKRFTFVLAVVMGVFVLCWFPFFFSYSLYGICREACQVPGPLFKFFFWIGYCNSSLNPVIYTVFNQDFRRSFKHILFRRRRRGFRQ
Voltage-gated potassium channel subunit beta-2 (Rattus norvegicus), sequence (P62483 whole entry, looked up): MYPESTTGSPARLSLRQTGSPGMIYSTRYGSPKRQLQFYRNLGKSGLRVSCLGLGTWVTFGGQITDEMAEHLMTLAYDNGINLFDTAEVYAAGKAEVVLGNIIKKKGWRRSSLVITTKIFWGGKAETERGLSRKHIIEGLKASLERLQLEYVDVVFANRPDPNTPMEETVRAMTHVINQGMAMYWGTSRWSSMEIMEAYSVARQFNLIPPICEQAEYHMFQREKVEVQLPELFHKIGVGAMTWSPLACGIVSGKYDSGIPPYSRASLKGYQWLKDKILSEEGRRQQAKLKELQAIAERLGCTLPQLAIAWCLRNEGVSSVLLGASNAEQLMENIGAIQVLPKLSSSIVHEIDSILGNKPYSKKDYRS

SMILES	cell count [1]	inhibition [1]	inhibition of aggregation [2]	nuclei count [2] [%]	inhibition [3]	nuclei count [3] [%]	fluorescence slope [4]	NADPH fluorescence slope [5]	slope [6]	inhibition [7]	inhibition [8]
Cc1nc2sc(C(c3cccc(F)c3)N3CCC(C)CC3)c(O)n2n1 (centres undefined)	231	-5.4% (inactive)	-13.1% (inactive)	109	9.7% (inactive)	108	-0.524 (inactive)	-7.2e-05 (inactive)	0.00644 (inactive)	14.4% (inactive)	17% (inactive)
O=C(CN(Cc1ccc(F)cc1)C(=O)Cn1nnc2ccccc21)NCC1CCCO1 (centres undefined)	438	-6.8% (inactive)	5.8% (inactive)	107	-33% (inactive)	84	-0.434 (inactive)	7.2e-05 (inactive)	0.00612 (inactive)	13.2% (inactive)	26.1% (inactive)
O=C(CSc1nc2ccccc2o1)NC(=O)NCc1ccco1	342	-1.8% (inactive)	-12.3% (inactive)	94.8	-31.1% (inactive)	112	-0.333 (inactive)	-3.3e-05 (inactive)	0.00371 (inactive)	-2.31% (inactive)	12.3% (inactive)
CCCn1c(SCC(=O)NCc2ccco2)nc2c1c(=O)n(C)c(=O)n2C	433	-9.2% (inactive)	16.5% (inactive)	104	-144% (inactive)	160	-0.379 (inactive)	-4.1e-05 (inactive)	0.0049 (inactive)	16.6% (inactive)	10.9% (inactive)
CCOc1ccc(S(=O)(=O)n2c(C)nc3ccccc32)cc1	781	-5.8% (inactive)	-0.6% (inactive)	101	-99.9% (inactive)	115	-0.627 (inactive)	9.2e-06 (inactive)	0.00517 (inactive)	49.1% (inactive)	5.17% (inactive)
O=C(OCC#CCSc1nnc(-c2ccncc2)o1)c1cccs1	513	5.2% (inactive)	-4.1% (inactive)	104	-19.4% (inactive)	102	-0.426 (inactive)	-2e-05 (inactive)	0.00642 (inactive)	1.96% (inactive)	24.8% (inactive)
O=C1C2C3C=CC(C3=C3CCCCC3)C2C(=O)N1c1ccccc1 (centres undefined)	512	-10.1% (inactive)	3.7% (inactive)	104	-29.2% (inactive)	103	-0.61 (inactive)	-3.9e-06 (inactive)	0.00655 (inactive)	12.4% (inactive)	16% (inactive)
O=C(CN1CCN(c2nc(-c3ccccc3)cs2)CC1)Nc1ccc2c(c1)OCO2	529	-11.3% (inactive)	-0.3% (inactive)	106	-77.7% (inactive)	146	-0.518 (inactive)	1.7e-05 (inactive)	0.00563 (inactive)	-2.24% (inactive)	-3.31% (inactive)
COc1ccc(-c2nnc3sc(C(C)N4C(=O)c5ccccc5C4=O)nn23)cc1 (centres undefined)	528	-3.3% (inactive)	2.3% (inactive)	91.9	-8.9% (inactive)	105	-0.45 (inactive)	4.5e-05 (inactive)	0.00329 (inactive)	-9.81% (inactive)	-4.7% (inactive)
Cc1sc2nc(SCc3nc4ccccc4[nH]3)n(Cc3ccco3)c(=O)c2c1C	585	-2.2% (inactive)	17.5% (inactive)	91.4	8.2% (inactive)	97.3	-0.59 (inactive)	-2e-05 (inactive)	0.00556 (inactive)	0.73% (inactive)	-54.9% (inactive)
CCOC(=O)c1c(C)n(C)c2c(C)cc(O)c(OC(C)=O)c12	292	-5% (inactive)	-6.8% (inactive)	96.7	-12.4% (inactive)	109	-0.467 (inactive)	-7.1e-06 (inactive)	0.00417 (inactive)	4.23% (inactive)	-2.25% (inactive)
CC1(C)OC(=O)N(c2cccnc2)C1(C)O (centres undefined)	597	8.1% (inactive)	-2.8% (inactive)	101	41.8% (inactive)	104	-0.401 (inactive)	-2.3e-05 (inactive)	0.00628 (inactive)	13.3% (inactive)	19.9% (inactive)
COCCNC(=O)c1ccc(CS(=O)(=O)c2c(Cl)cccc2Cl)o1	462	-6.8% (inactive)	22.9% (inactive)	103	-46.3% (inactive)	112	-0.428 (inactive)	2.4e-05 (inactive)	0.00478 (inactive)	-1.52% (inactive)	24.5% (inactive)
COCCNC(=O)CCCCCN1C(=O)CCC1=O	221	-7.7% (inactive)	-8.5% (inactive)	85.3	25.1% (inactive)	71.9	-0.595 (inactive)	-5.1e-05 (inactive)	0.00625 (inactive)	11.6% (inactive)	24.9% (inactive)
